This note sets out measurements from PubChem BioAssay (NCI).

The panel holds about 79,000 compounds, 15% with a hit somewhere; the sample as a whole holds those more often. Unmarked numbers belong to inactive results. No stated cut-off is given here; in the data, active means growth inhibition above about 70%; inactive means the rest.

A short description of this experiment: NCI Yeast Anticancer Drug Screen. Data for the sgs1 mgt1 strain (AID 161).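 Further: 0% = growth of cultures given vehicle only.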 Particulars: S. cerevisiae sgs1 mgt1 strain, at 50.0 µM, active compounds read high. As for the experimental part:
Growth inhibition of yeast strains with defined genetic alterations is measured as a screen for potential anti-cancer activity. Selected strains with alterations in DNA damage repair or cell cycle control were exposed to compounds and growth inhibition was measured relative to vehicle treated controls. The strain used in this assay is sgs1 mgt1
Turning to `S=C=Nc1ccc2ccccc2c1`, the growth inhibition is -5.9%. For `OC1Cc2ccccc2C1` the value was -17.6%.

Take `CC(C)c1ncc([N+](=O)[O-])n1C`: the growth inhibition was -16.6%. Take `Cc1c(Cl)cccc1NC(=S)NC(=O)c1ccccc1`: the growth inhibition is 14.8%. Turning to `c1ccc2c(NCCCN3CCN(CCCNc4c5ccccc5nc5ccccc45)CC3)c3ccccc3nc2c1`, the growth inhibition was 11.1%. As for `COC1OC(COC(C)=O)C(OC(C)=O)C(OC(C)=O)C1OC(C)=O` (stereo not given), the growth inhibition was 47.2%.

For the compound `O=C(O)c1c[nH]c2ccccc2c1=O`, the growth inhibition was 5.7%. For `COc1cc(OC)c2cc(C(=O)c3ccc(C#N)cc3)c(=O)oc2c1` the value was 25.1%. Turning to `O=C(c1ccccc1O)N1CCCC1`, the growth inhibition was 19.9%. For `CC(C)C1CCC(C)C(O)C1` (stereo not given) the value was 8.55%; for `CCCCCCCCCCCCCCCCCCSC(=N)N`, -9.1%. Turning to `Cc1ccc(C2CCCCC2)cc1Br`, the growth inhibition was 4.4%. For `c1ccc(Oc2c3ccccc3nc3ccccc23)cc1` the value was -13.2%. Regarding `C=CCOc1ccc(Cl)cc1Cl`, the growth inhibition is -0.45%. For `Cc1nc(C)c(C(=O)O)cc1C(=O)O`, the growth inhibition was 9.15%. For `O=C(NCc1ccccc1)/C(=C/c1ccccc1)NC(=O)c1ccccc1` the value was -33.9%; for `COc1ccc2c(c1)Nc1ccccc1S2`, -26.6%; for `O=C1C=C[C@H](O)[C@@]2(CO)O[C@@H]12`, -14.5%. Regarding `c1cc(CNCCNCc2ccncc2)ccn1`, the growth inhibition is -46.5%. Next, `Cc1cc2nc(C)c(C)nc2cc1C`: -27.2%; `O=C(NC1CCCCC1)c1ccc(Cl)cc1`: -20.1%. For `COC(=O)c1ccc([N+](=O)[O-])c(C)c1` the value was -50.2%.

For `Nc1ccn(C2OC(CO)C(O)C2F)c(=O)n1` (stereo not given), the growth inhibition is 11.9%.

Take `COc1ccc(-c2csc(NC(=O)Nc3nc(-c4ccc(OC)cc4)cs3)n2)cc1`: the growth inhibition is 0.7%. Turning to `O=C(OCc1ccccc1)n1nnc2ccccc21`, the growth inhibition was 8.55%. As for `OCCc1ccc(Cl)cc1`, the growth inhibition is 9.7%. For `CC(=O)C1C(=O)C(=O)N(c2ccc(Cl)c(Cl)c2)C1=O` (stereo not given) the value was -2.35%; for `CCCC(=O)c1cccs1`, 10.8%; for `CC(C)N1CC(=O)N2CSCC2C1=O` (stereo not given), 9.8%. For `C=CCc1cc(OC)c(OC)c(OC)c1` the value was -16.3%.

`CCOc1ccncc1[N+](=O)[O-]`: the growth inhibition was 3.25%. Regarding `O=C(O)Cc1ccccn1`, the growth inhibition was -1.75%. Take `N#C/C(=C\c1ccc2c(c1)OCO2)c1ccccc1`: the growth inhibition is 3.15%.

Consider `O=S(Cc1ccccc1)/C(=C/NC(=S)Nc1cc(Cl)ccc1Cl)c1ccccc1` (stereo not given), for which the growth inhibition was 14.4%. For `O=C1C=C(c2ccccc2)C(O)(c2ccccc2)C1` (stereo not given) the value was 6.75%; for `Nc1nc2nnc(-c3ccccc3)c(-c3ccccc3)n2n1`, 6.4%. Take `CC1(C)CC(=O)C=C(N)C1`: the growth inhibition was 1.05%. For `CCOC(C=O)OCC` the value was 4.35%; for `NCC(O)C(O)C(O)C(O)CO` (stereo not given), 15.1%. For `CC(CC(CCC(=O)O)(c1ccccc1)c1ccccc1)N(C)C` (stereo not given) the value was 9.45%.
